Where a name gives a salt, the structure may show the parent alone. Unmarked numbers belong to inactive results.
Assays:
Details in all cases: 20 µM
[1] = system: Salmonella enterica typhimurium; assay: growth AUC normalised to DMSO control (fraction of control); higher = less growth inhibition, active = hit call of the paper
How it was run: (§1)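 Three biological replicates were carried out, with OD578 read hourly for 24 h. Before inoculation at a starting OD578 of 0.01, pathogens were passaged anaerobically twice; plates were pre-reduced mGAM containing 20 μM compound and 1% DMSO, sealed with breathable membranes, and the Haemophilus parainfluenzae medium carried added hemin and NAD. Area under each growth curve was calculated by the trapezoidal rule up to the exponential-to-stationary transition and normalised to DMSO controls on the same plate.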

[2] = system: Shigella flexneri; assay: as above
How it was run: as §1

[3] = system: Vibrio cholerae; assay: as above
How it was run: as §1

[4] = system: Yersinia pseudotuberculosis; assay: as above
How it was run: as §1

[5] = system: P. vulgatus RND KO; assay: growth AUC normalised to DMSO control (median) (fraction of control); higher = less growth inhibition, active = hit call of the paper
How it was run: (§2)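 Anaerobic growth was tracked hourly at OD578 for 24 h in 96-well plates of mGAM seeded at OD578 0.01 with each approved-drug library compound at 20 μM and 1% DMSO. Strains had first been passaged twice overnight without oxygen. Three biological replicates were run. The reported median is the area under the curve, calculated by the trapezoidal rule on curves truncated at entry into stationary phase and normalised to vehicle wells on the same plate.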

[6] = system: P. vulgatus WT; assay: as above
How it was run: as §2

[7] = system: S. enterica typhimurium WT; assay: as above
How it was run: as §2

[8] = system: S. enterica typhimurium tolC KO; assay: as above
How it was run: as §2
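Wherever growth AUC normalised to DMSO control (median) is given: active when median AUC fell below 0.1.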

Row | SMILES | growth AUC normalised to DMSO control [1] | growth AUC normalised to DMSO control [2] | growth AUC normalised to DMSO control [3] | growth AUC normalised to DMSO control [4] | growth AUC normalised to DMSO control [5] | growth AUC normalised to DMSO control [6] | growth AUC normalised to DMSO control [7] | growth AUC normalised to DMSO control [8]
1 | NC(=O)N1c2ccccc2C=Cc2ccccc21 [Carbamazepine] | 0.997 | 0.996 | 0.999 | 1 | 1 | 1.04 | 0.998 | 0.999
2 | O=C(N[C@H](CO)[C@H](O)c1ccc([N+](=O)[O-])cc1)C(Cl)Cl [Chloramphenicol] | 0.00522 (active) | 0.0276 (active) | 0.0386 (active) | 0.0352 (active) | 0.018 (active) | 0.0107 (active) | 0.00734 (active) | 0.00302 (active)
3 | CC(=O)c1ccc2c(c1)N(CCCN1CCC(CCO)CC1)c1ccccc1S2 [Piperacetazine] | 0.971 | 1.05 | 1.03 | 1.01 | 1.01 | 1.02 | 1 | 0.948
4 | CN1C(=O)OC(C)(C)C1=O [Trimethadione] | 0.996 | 0.943 | 0.982 | 0.992 | 0.971 | 0.977 | 0.999 | 1
5 | N=C(N)NS(=O)(=O)c1ccc(N)cc1 [Sulfaguanidine] | 1.01 | 0.98 | 1.04 | 1.04 | 1.06 | 1.05 | 0.999 | 1
6 | Cc1ccc(-c2cc(C(F)(F)F)nn2-c2ccc(S(N)(=O)=O)cc2)cc1 [Celecoxib] | 1.01 | 1.02 | 0.851 (active) | 1.03 | 0.728 | 0.771 | 1.01 | 0.852
7 | O=C(c1ccccc1)c1ccc2n1CCC2C(=O)O (configuration not stated) [Ketorolac tromethamine] | 0.986 | 0.972 | 0.97 | 0.983 | 0.997 | 1.01 | 1.01 | 1
8 | COCCc1ccc(OCC(O)CNC(C)C)cc1 (stereo not drawn) [Metoprolol-(+)-tartrate salt] | 0.996 | 0.977 | 0.998 | 0.996 | 1.01 | 1.03 | 1 | 1.01
9 | CC(=O)S[C@@H]1CC2=CC(=O)CC[C@]2(C)[C@H]2CC[C@@]3(C)[C@@H](CC[C@@]34CCC(=O)O4)[C@H]12 [Spironolactone] | 0.983 | 0.981 | 0.954 | 1.02 | 1.02 | 1.02 | 0.998 | 0.981
10 | CN[C@@H]1[C@H](O[C@H]2[C@H](O[C@H]3[C@H](O)[C@@H](O)[C@H](NC(=N)N)[C@@H](O)[C@@H]3NC(=N)N)O[C@@H](C)[C@]2(O)CO)O[C@@H](CO)[C@H](O)[C@H]1O [Dihydrostreptomycin sulfate] | 0.994 | 1.01 | 1.02 | 0.973 | 0.999 | 1.02 | 0.992 | 0.989
11 | CC(C)Cc1ccc([C@H](C)C(=O)O)cc1 [(S,+) Ibuprofen] | 1.01 | 0.968 | 0.95 | 0.983 | 0.989 | 0.982 | 0.994 | 1
12 | COc1ccc2[nH]c([S+]([O-])Cc3ncc(C)c(OC)c3C)nc2n1 (configuration not stated) [Tenatoprazole] | 0.988 | 1 | 0.894 | 0.998 | 1.03 | 1.06 | 1 | 0.963
13 | C[C@]12C[C@H](O)[C@H]3[C@@H](CCC4=CC(=O)CC[C@@]43C)[C@@H]1CC[C@@H]2C(=O)CO [Corticosterone] | 1 | 0.978 | 0.984 | 0.996 | 1 | 1.01 | 1.02 | 1
14 | O=C(O)c1ccccc1C(=O)Nc1ccc(S(=O)(=O)Nc2nccs2)cc1 [Phthalylsulfathiazole] | 1.01 | 1.01 | 1.03 | 0.997 | 1.03 | 1.03 | 0.993 | 0.998
15 | Cc1oncc1C(=O)Nc1ccc(C(F)(F)F)cc1 [Leflunomide] | 0.989 | 0.988 | 0.914 | 1 | 0.957 | 1 | 0.996 | 0.896
16 | N=C(N)NC(=N)NCCc1ccccc1 [Phenformin hydrochloride] | 1.01 | 0.995 | 1.01 | 0.987 | 1.01 | 1.04 | 0.994 | 0.986
17 | CC(C)(C(=O)O)c1ccc(C(O)CCCN2CCC(C(O)(c3ccccc3)c3ccccc3)CC2)cc1 (configuration not stated) [Fexofenadine hydrochloride] | 1.02 | 1.02 | 1.04 | 0.99 | 1.01 | 1.01 | 1.01 | 1
18 | COc1ccc(CC(C)NCC(O)c2ccc(O)c(NC=O)c2)cc1 (configuration not stated) [Formoterol fumarate] | 1.01 | 1.07 | 0.995 | 1.05 | 1.01 | 1.02 | 1.01 | 0.998
19 | Clc1ccc2c(c1)CCc1cccnc1C2=C1CCNCC1 [Desloratadine] | 1.02 | 0.975 | 1 | 0.998 | 0.959 | 0.961 | 0.988 | 0.996
20 | CC(C)(C)NC[C@H](O)COc1cccc2c1CCCC2=O [(-) Levobunolol hydrochloride] | 0.994 | 0.936 | 0.973 | 0.989 | 0.982 | 0.981 | 0.995 | 0.997
21 | CO/N=C(\C(=O)N[C@@H]1C(=O)N2C(C(=O)O)=C(COC(N)=O)CS[C@H]12)c1ccco1 [Cefuroxime sodium salt] | 0.0484 (active) | 0.0576 (active) | 0.0553 (active) | 0.0424 (active) | 0.011 (active) | 0.0132 (active) | 0.342 | 0.00393 (active)
22 | CN(C)CC/C=C1\c2ccccc2CSc2ccccc21 [Dosulepin hydrochloride] | 0.992 | 0.995 | 0.952 | 0.998 | 1.03 | 1.02 | 0.996 | 0.942
23 | OCCN1CCN(CCCN2c3ccccc3Sc3ccc(C(F)(F)F)cc32)CC1 [Fluphenazine dihydrochloride] | 1.01 | 0.97 | 1.01 | 1.01 | 1 | 1 | 0.993 | 0.918
24 | CC1(C)O[C@@H]2[C@@H](CO[C@@]3(COS(N)(=O)=O)OC(C)(C)O[C@@H]23)O1 [Topiramate] | 0.985 | 1.02 | 1.02 | 1.01 | 0.961 | 0.967 | 0.996 | 0.992
25 | CCc1cc(Cl)c(OC)c(C(=O)NC[C@@H]2CCCN2CC)c1O [(S,-) Eticlopride hydrochloride] | 1 | 1.01 | 0.922 | 0.986 | 1.06 | 1.03 | 1 | 0.947
26 | CNCCCN1c2ccccc2CCc2ccccc21 [Desipramine hydrochloride] | 0.974 | 0.946 | 0.957 | 0.986 | 0.947 | 0.976 | 0.964 | 0.925
27 | O=C(O)c1ccccc1Nc1cccc(C(F)(F)F)c1 [Flufenamic acid] | 0.992 | 0.963 | 0.906 | 0.981 | 0.833 | 0.849 | 1.01 | 0.968
28 | c1ccc2c(CC3=NCCN3)cccc2c1 [Naphazoline hydrochloride] | 0.994 | 1.01 | 1.01 | 1 | 0.958 | 0.943 | 0.992 | 0.999
29 | C(=C\c1ccccc1)/CN1CCN(C(c2ccccc2)c2ccccc2)CC1 [Cinnarizine] | 0.986 | 0.925 | 0.895 | 0.976 | 1.01 | 1 | 0.997 | 0.965
